This passage reports activation (protection from necroptosis) results from PubChem BioAssay AID463117 (University of Pittsburgh Molecular Library Screening Center, 2010).

Some of the results follow. Unmarked numbers belong to inactive results. Activity calls are given as the source filed them.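 Rule for the calls: active = mean protection from necroptosis of at least 50% over duplicate tests; inactive = mean protection below 50%.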

This test is described as follows: inhibitors of zVAD-triggered necroptosis in L929, confirmation, L929 cells, duplicate runs (AID 463117).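 Note: 0% = cells with zVAD alone and 100% = vehicle cells without zVAD.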 The settings on record: L929 zVAD-induced necroptosis rescue, ATP luminescence, 24 h; at 10 µM; stronger effect = higher value.
Regarding `Cc1cc(NC(=O)c2cnn3cccnc23)n(-c2ccccc2)n1`, the activation (protection from necroptosis) was 21.5%.

With `COc1ccc(N=Cc2c(O)[nH]c3ccccc23)cc1OC`, the activation (protection from necroptosis) is 76% (active).

As for `COc1ccc(-c2csc(Nc3ccc(O)cc3)n2)cc1`, the activation (protection from necroptosis) is 30.2%.

As to `COc1cc(N=Cc2c(O)[nH]c3ccccc23)cc(OC)c1OC`, the activation (protection from necroptosis) was 72.9% (active).

`Cc1ccc(Nc2ccccc2N)cc1`: the activation (protection from necroptosis) is 5.52%.

In the case of `COc1cc(/C=N/Nc2nc3ccccc3s2)ccc1O`, the activation (protection from necroptosis) was 75.3% (active).

With `Oc1ccc(/C=N/Nc2ccc(C(F)(F)F)cn2)cc1O`, the activation (protection from necroptosis) was 83.8% (active).

Regarding `Cc1csc(NC(=O)NC2(C(F)(F)F)Oc3ccccc3O2)n1`, the activation (protection from necroptosis) was 1.61%.

For the compound `CCOc1ccc(C(=O)Nc2nccs2)cc1[N+](=O)[O-]`, the activation (protection from necroptosis) is 1.6%.

For `CC1CCCC(C)N1CCCNC(=O)c1cc2c(=O)n(C)c3ccccc3c2n1C` (stereo not given), the activation (protection from necroptosis) was 37.3%.

Regarding `OCCCNc1nccc(-c2cc(Nc3cccc(Cl)c3)ncn2)n1`, the activation (protection from necroptosis) is 102% (active).

On to `Cc1ccc(NC(=O)COc2ccc(-n3ccnc3)cc2)cc1Cl`, for which the activation (protection from necroptosis) was 62.3% (active).

As to `CCOC(=O)N1CCN(C(=O)CNC(=O)Cc2ccc(Cl)cc2)CC1`, the activation (protection from necroptosis) was 34.3%.

With `CC(=O)Nc1cccc(-c2cnc3ccccc3n2)c1`, the activation (protection from necroptosis) was 1.04%.

With `Cn1ccc(NC(=O)Nc2ccc(Cl)cc2)n1`, the activation (protection from necroptosis) is 28.3%.

Take `O=C(COc1cccc(-n2cnnn2)c1)NCCC1=CCCCC1`: the activation (protection from necroptosis) is 36.6%.

Take `CCn1c(SCC(=O)Nc2nc3ccc(OC)cc3s2)nnc1-c1ccoc1C`: the activation (protection from necroptosis) was 1.15%.

For `COc1ccc2nc(NC(=O)NC3CCCCC3)sc2c1`, the activation (protection from necroptosis) was 37.5%.

Turning to `COc1ccc(-n2cnc3cc(NCc4ccco4)ccc32)cc1`, the activation (protection from necroptosis) is 52.9% (active).

For `CCn1c(SCCC(C)C)nnc1-c1c[nH]c2ccccc12`, the activation (protection from necroptosis) is 2.15%.

In the case of `CC1CCCCC1NC(=O)/C(C#N)=C/C=C/c1ccccc1[N+](=O)[O-]` (stereo not given), the activation (protection from necroptosis) was 4.07%.

`CC(=O)c1ccc(S(=O)(=O)N2CCN(C(=O)/C=C/c3ccc4ccccc4n3)CC2)cc1`: the activation (protection from necroptosis) is 2.81%.

With `COc1ccc(Nc2ncc(F)c(N3CCOCC3)n2)cc1`, the activation (protection from necroptosis) is 1.91%.

Regarding `CC(=O)c1cc(C#N)c(SCC(=O)Nc2nccs2)nc1C`, the activation (protection from necroptosis) was 0.793%.

In the case of `Cc1cc(-n2cnc(-c3cn(C)nc3C)n2)no1`, the activation (protection from necroptosis) is 27.6%.

As to `O=C(CSc1ccc([N+](=O)[O-])cn1)Nc1ccc(N2CCOCC2)c(Cl)c1`, the activation (protection from necroptosis) is 3.3%.

On to `Cc1[nH]c(=O)c(C(=O)/C=C/c2ccccc2)c2c1CCCC2`, for which the activation (protection from necroptosis) was 1.29%.

On to `COc1ccc(-n2cnc3cc(C(=O)NC4CCCC4)ccc32)cc1`, for which the activation (protection from necroptosis) is 62% (active).

On to `C[C@@H]1C[C@@H]2O[C@H]2/C=C\C=C\C(=O)Cc2c(Cl)c(O)cc(O)c2C(=O)O1`, for which the activation (protection from necroptosis) is 76.5% (active).

Take `Cc1ccc(NC(=O)NC2CCCCC2)cc1S(=O)(=O)N1CCOCC1`: the activation (protection from necroptosis) is 2.38%.

In the case of `CC(=O)Nc1ccc(NC(=S)NC(=O)/C=C/c2ccccc2)cc1`, the activation (protection from necroptosis) was -0.0785%.

On to `Oc1ccc(-c2onc3ccc(Cl)cc23)cc1`, for which the activation (protection from necroptosis) was 11.4%.

On to `Cc1cccc(NC(=O)Nc2ccc3c(c2)OCO3)n1`, for which the activation (protection from necroptosis) was -0.556%.

Turning to `Cc1ccccc1NC(=O)CSC1=NCCN1`, the activation (protection from necroptosis) is 7.19%.

As for `CCN(CC)S(=O)(=O)c1ccc(NC(=O)c2cccnc2Cl)c(NC(=O)c2cccnc2Cl)c1`, the activation (protection from necroptosis) is 2.93%.
